TRPML1 inh – inhibitors of human TRPML1 channel; Q9GZU1; TRPML1-inducible cells, Ca2+ dye fluorescence, FDSS; stronger effect = lower value; inhibition of EC80 agonist-evoked calcium signal; activity change, negative = inhibition, % (concentration not given with the values); 0.02% of 390,000 active; AID 624415; in the data active means activity change below about -50%; inconclusive means between about -30% and that limit;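 further: stimulus is agonist 54-4 at its EC80 concentration; on the % scale 0 is the no-effect control and ±100 the full control effect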
Target sequence (Q9GZU1 whole entry, looked up): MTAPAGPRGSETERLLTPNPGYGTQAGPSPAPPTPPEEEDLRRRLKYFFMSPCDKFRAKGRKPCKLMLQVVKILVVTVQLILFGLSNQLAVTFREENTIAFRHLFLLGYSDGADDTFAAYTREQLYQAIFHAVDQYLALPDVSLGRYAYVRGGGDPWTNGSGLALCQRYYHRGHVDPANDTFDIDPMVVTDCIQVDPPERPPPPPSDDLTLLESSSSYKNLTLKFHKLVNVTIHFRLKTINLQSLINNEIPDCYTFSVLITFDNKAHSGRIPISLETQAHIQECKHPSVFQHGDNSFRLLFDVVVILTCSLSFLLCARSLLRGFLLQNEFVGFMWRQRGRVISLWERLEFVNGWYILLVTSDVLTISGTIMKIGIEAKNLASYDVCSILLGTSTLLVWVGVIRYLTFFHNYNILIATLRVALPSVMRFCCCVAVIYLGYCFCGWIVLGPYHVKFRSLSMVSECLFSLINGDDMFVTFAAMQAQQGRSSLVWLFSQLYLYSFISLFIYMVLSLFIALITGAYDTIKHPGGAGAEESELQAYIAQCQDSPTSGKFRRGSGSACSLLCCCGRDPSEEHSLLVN
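Calcium fluorescence in TRPML1-DL cells induced overnight with Tet: a 110 s read after compound pin addition, then a 110 s antagonist read after challenge with 54-4 at 4 uM final (EC80).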
TRHR enhancer-1 – allosterically enhances the human TRH receptor. TRHR cells, fluo-8 calcium fluorescence, EC20 TRH enhancement. 0.66% of 360,000 active. P34981. enhancement, % at 2 µM; in the data active means enhancement above about 30%; further: 0% is about no effect
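TRHR-expressing cells loaded with fluo-8 calcium dye were read kinetically (ex 480/em 530) during compound addition, then stimulated with an EC20 of TRH (10 nM final). Enhancement of the Gq-mediated intracellular calcium response was scored.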
TRPML1 agonist – human mucolipin-1 channel agonism. activation, % (no concentration beside the values). 0.12% of 410,000 active. TRPML1-expressing cells, Ca2+ dye fluorescence, FDSS. Q9GZU1; in the data active means activation above about 50%; inconclusive means mostly about 30% to 49%; further: 0% is about no effect
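Tetracycline-induced TRPML1-DL cells are seeded and incubated overnight before loading with a no-wash Ca2+ dye and quencher. Agonist activity is taken from the 110 s fluorescence read following compound pin-transfer on an FDSS, before EC80 54-4 challenge.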
TRHR agonist-1 – activates the human TRH receptor. TRHR cells, calcium flux fluo-8, FDSS agonist mode. activation, % at 2 µM. P34981. 0.18% of 360,000 active; in the data active means activation above about 30%; further: 0% is about no effect
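In this calcium-flux screen, cells bearing human TRHR are dye-loaded with fluo-8, baselined for 10 cycles, then exposed to library compounds; positive kinetic calcium responses during the agonist phase mark hits, with TRH as control.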
TRHR enhancer-2 – confirmation of human TRH receptor allosteric enhancers. shares compounds with TRHR enhancer-1. TRH receptor cell assay, enhancer confirmation qHTS. activity change, negative = inhibition, % at 46.1 µM. 970 tested, under 10 active;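 further: compound effect scored on response to added TRH at EC20 of 10 nM; 0% is about no effect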
TRHR agonist-2 – confirmation of human TRH receptor agonists; shares compounds with TRHR enhancer-1; TRHR-expressing cells, agonist activation read-out; Potency, µM (doses to about 46.1 µM), without a hit: at the highest dose activation, hits mostly activators; 8% of 970 active; AID 493078; further: potency means the concentration at half of the fitted maximal effect; 0% is about no effect; nearly all actives have a fitted effect of over 75% in size
Numbers without * were called inactive; ? = inconclusive; / = no result given. An excerpt weighted towards active compounds, which were near 0.81% of everything screened. Unless noted, the call rests on the fitted dose curve; in most records, active means well fitted curve in the direction sought with a large enough effect; inconclusive means small, poorly fitted or top-dose-only effect, or another doubt; inactive means no such curve, though single readings can be large; an effect the other way counts as inactive or inconclusive.

SMILES | TRPML1 inh | TRHR enhancer-1 | TRPML1 agonist | TRHR agonist-1 | TRHR enhancer-2 | TRHR agonist-2
CCOc1ccc(S(=O)(=O)N2CCN(c3ccc(OC)cc3)CC2)c2cccnc12 | -17 | 44* | 1 | -2 | 0 | 1%
COc1cccc(CNC(=O)c2ccc(C)c(S(=O)(=O)N3CCOCC3)c2)c1 | -10 | -6 | 0 | 0 | / | /
Cc1cc(C)c2nc3sc(=Cc4ccc(-c5ccccc5C(=O)O)o4)c(=O)n3c2c1 | -3 | / | 8 | / | / | /
O=C(/C=C/c1ccc(N2CCC(c3ccccc3)=N2)cc1)c1ccccc1 | -3 | -3 | 87* | 57* | / | /
Cc1csc(NC(=O)CSc2nc(=O)[nH]c3c2CCCC3)n1 | 18 | 66* | -1 | 0 | -7 | 1%
COc1cc(C)c2ccccc2n1 | / | / | -1 | / | / | /
O=C(NNC(=O)c1nn(-c2ccc(F)cc2)ccc1=O)c1ccc(C(F)(F)F)cc1 | 3 | 45* | -1 | -1 | -7 | 2%
COc1c(C)cc(C(=O)C2CCCN(C(=O)CCc3scnc3C)C2)cc1C (stereo not given) | / | 53* | / | -1 | -3 | -1%
Cc1cc(C)c2nc(SC(C)C(=O)NCC(=O)Nc3ccc(F)c(F)c3F)cc(C)c2c1 (stereo not given) | 4 | -5 | 0 | -2 | / | /
O=C(NC1CCCCC1)C(c1ccc2ncccc2c1)N(Cc1ccccc1)C(=O)c1cccs1 (stereo not given) | 39 | 59* | 4 | 1 | -6 | 1%
CC(=O)Nc1cc2c(nc1C)nc(C)n2Cc1ccc(Br)cc1 | 2 | 46* | 0 | 1 | -2 | -1%
O=C(Nc1cccc(Cl)c1N1CCOCC1)c1cc([N+](=O)[O-])ccc1N1CCOCC1 | 9 | 8 | 0 | -2 | / | /
Cc1noc(C)c1COc1ccc(C(=O)NNC(=O)c2ccccc2)cc1 | -12 | 5 | -1 | 0 | / | /
CNC(=O)CN(C)S(=O)(=O)c1ccc(OC)c(Cl)c1 | -3 | 75* | 1 | 0 | -4 | -1%
O=C(Cc1ccccc1)Nc1sc2c(c1C(=O)Nc1ccc(Cl)cc1)CCOC2 | / | 4 | / | -2 | / | /
Cc1ccc(Cl)cc1N1CCN(S(=O)(=O)N2CCCCC2)CC1 | -5 | 43* | 1 | 0 | 0 | 1%
CCN1CCN(Cc2c(O)ccc3c2O/C(=C\c2ccc(C)cc2)C3=O)CC1 | 42 | -6 | 16 | 26 | 7 | ?
Cc1ccc2sc(N(CCCN(C)C)C(=O)c3ccco3)nc2c1C | 16 | 8 | 2 | 1 | / | /
COc1cccc(N2C(=O)CC(Nc3ccc(N4CCOCC4)cc3)C2=O)c1 (stereo not given) | -4 | -6 | 0 | 0 | / | /
NC(=O)COC(=O)c1c2c(nc3ccccc13)CCCCC2 | 6 | 49* | 0 | 0 | 0 | 6%
COc1ccc(NC(=O)Cn2nnc(-c3ccccc3NS(=O)(=O)c3ccc(OC)cc3)n2)cc1 | 8 | 41* | 0 | 0 | 5 | 0%
CSCCCNC(=S)Nc1ccc(N2CCOCC2)cc1 | 0 | 43* | 0 | 0 | -3 | 1%
CCN1CCCC(NC(=O)c2cc([N+](=O)[O-])ccc2OC)C1 (stereo not given) | -8 | 42* | 0 | 1 | -3 | -1%
N#Cc1nc(COc2ccccc2)oc1NCCCn1ccnc1 | 4 | 57* | -1 | 0 | -5 | 1%
COc1ccc2oc(=O)c(C(=O)NC3CCCCCC3)cc2c1 | -4 | 51* | 0 | 0 | -2 | -1%
SMILES | TRPML1 inh | TRHR enhancer-1 | TRPML1 agonist | TRHR agonist-1 | TRHR enhancer-2 | TRHR agonist-2
Cn1c(-c2ccc3ccccc3n2)nc2cnccc21 | -3 | 54* | 3 | -1 | ? | 0%
O=C(Cn1nc(-c2ccccc2)ccc1=O)NCCCN1CCOCC1 | / | 0 | / | 0 | / | /
CC(NCCC1(C(C)C)CCOC(C)(C)C1)c1cccs1 (stereo not given) | 41 | 52* | -1 | 0 | -4 | 3%
O=C(Nc1ccc(Br)cc1Cl)c1cnn2c1NC(=C1CC1)C=C2C(F)F | / | / | 0 | / | / | /
COc1ccc(Cn2nnnc2CN(CCCN2CCOCC2)Cc2cc3cc(OC)ccc3[nH]c2=O)cc1 | 0 | 43* | 0 | 0 | 8 | -1%
CN1CCN(c2ccc(S(=O)(=O)N3CCCCC3)cc2N)CC1 | -1 | 60* | 0 | 2 | 1 | -1%
COc1cnc(-c2ccccc2)nc1Oc1cccc(C)c1 | -8 | 59* | 3 | 0 | -6 | 3%
O=C(NCCc1ccc(Cl)cc1)c1cc(-c2ccccn2)nc2ccccc12 | 46 | 49* | 2 | 0 | -3 | 2%
C=C1C=C(C(F)F)n2ncc(C(=O)NCc3ccc(F)cc3)c2N1 | / | / | -1 | / | / | /
CCc1ccc(CN(C)Cc2nc(-c3cccc(Cl)c3)no2)nc1 | -7 | 48* | 1 | 0 | -11 | 9%
C(=C\c1nccc2ccccc12)/c1ccc(N2CCOCC2)cc1 | / | / | 4 | / | / | /
CCC(C)(C)NC(=O)C(c1cccn1C)N(C(=O)Cn1nnc2ccccc21)c1ccc(F)cc1 (stereo not given) | -3 | -17 | 0 | 29 | -4 | ?
COc1ccc(Cn2c(O)c(/C=N/NC(=O)c3cccnc3)c3ccccc3c2=O)cc1 | -4 | 0 | 18 | 57* | -2 | 21µM*
O=C(CBr)c1ccc(Oc2ccc(C(=O)C[n+]3cccc(Br)c3)cc2)cc1 | / | / | 0 | / | / | /
Cc1cc2c(s1)c1cnn(Cc3cccc(Cl)c3)c(=O)c1n2C | / | 6 | / | 1 | / | /
N/C(Cc1nc2ccccc2s1)=N\O | -26 | -1 | 0 | 2 | / | /
CCCOc1ccc(/C=c2\sc3nc(-c4ccco4)nn3c2=O)cc1OCC | -1 | 3 | 0 | 0 | / | /
CCOC(=O)Cc1csc(SCC(=O)NC2CCCC2)n1 | -8 | 52* | 2 | 0 | -5 | 0%
COc1ccccc1CN(C)C(=O)CN1CCN(S(=O)(=O)c2ccc3c(c2)OCCCO3)CC1 | -4 | 55* | 0 | -1 | -6 | 0%
Cc1cccc(/C=C(\C#N)c2nc3ccccc3c(=O)[nH]2)c1 | 11 | -1 | 1 | 2 | / | /
O=C(c1ccc(-c2ccccc2)cc1)c1ccccc1C(=O)N1CCOCC1 | 1 | 4 | 0 | 0 | / | /
C=CCN(CC=C)Cc1c(C)[nH]c2c(C)c(C)ccc2c1=O | 1 | 45* | 0 | -1 | -4 | -1%
O=C(N/N=C/c1c(O)n(Cc2ccccc2)c(=O)c2ccccc12)c1cccnc1 | -5 | 4 | 11 | 30* | -1 | 21µM*
O=C(COc1ncnc2ccccc12)NCCc1ccccc1 | 9 | 58* | 0 | 0 | -2 | -1%
CC(C)(C)OC(=O)Cc1nnc(-c2nc3ccccc3[nH]2)o1 | / | -1 | / | 2 | / | /
CSc1ccc(Cn2nnc(C(=O)NCc3ccccc3)c2N)cc1 | 5 | -4 | 11 | 3 | / | /
CCCn1c(SCC(=O)N2CCCCC2)nnc1C(C)C | 7 | -5 | 1 | 32* | -4 | 1%

Screening results: PubChem, National Center for Advancing Translational Sciences (NCATS)
